Data: PubChem BioAssay (NCI)
This is part of a sample that, as a whole, favours compounds with a hit. Of some 79,000 tested, about 15% had one in any assay. Rule as the data show it: active = growth inhibition above about 70%; inactive = the rest.

Experiments:
[1] = NCI Yeast Anticancer Drug Screen. Data for the rad50 strain (AID 155);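 also: 0% = growth of vehicle-only cultures of the same strain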; details: S. cerevisiae rad50 strain growth inhibition; at 50.0 µM; stronger effect = higher value
Outline: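 Vehicle-treated cultures provide the reference for the growth inhibition reported for compound-exposed, repair-deficient yeast.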

[2] = NCI Yeast Anticancer Drug Screen. Data for the mec2-1 strain (AID 157); details: S. cerevisiae mec2-1 strain, at 50.0 µM, stronger effect = higher value
Outline: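 Compounds were applied to mec2-1 yeast cells. Their growth was then compared with that of vehicle-treated cultures to give growth inhibition.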

[3] = NCI Yeast Anticancer Drug Screen. Data for the sgs1 mgt1 strain (AID 161);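 also: 0% = growth of cultures given vehicle only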; details: S. cerevisiae sgs1 mgt1 strain, at 50.0 µM, stronger effect = higher value
Outline: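 Yeast cells carrying a defined DNA-repair defect were exposed to test compounds. Growth inhibition was measured relative to vehicle-treated controls.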

[4] = NCI Yeast Anticancer Drug Screen. Data for the cln2 rad14 strain (AID 165);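 also: 0% = growth equal to vehicle treated cultures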; details: S. cerevisiae cln2 rad14 strain, at 50.0 µM, stronger effect = higher value
Outline: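 Strain: cln2 rad14 yeast, altered in cell cycle control and DNA damage repair. Read-out: growth inhibition vs vehicle.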

[5] = NCI Yeast Anticancer Drug Screen. Data for the bub3 strain (AID 167); details: S. cerevisiae bub3 mutant strain, at 50.0 µM, stronger effect = higher value
Outline: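 Mutant yeast screening strain plus compound; vehicle-treated cultures serve as the 0% inhibition reference.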

[6] = NCI Yeast Anticancer Drug Screen. Data for the mlh1 rad18 strain (AID 175); details: S. cerevisiae mlh1 rad18 strain growth inhibition; at 50.0 µM; stronger effect = higher value
Outline: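 A repair-deficient yeast strain is exposed to test compound, and growth is scored relative to vehicle-treated controls.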

Measured: growth inhibition

Cc1cc(-n2nnc3ccccc3c2=O)on1
inactive: [1] -21.2% | [2] -30.7% | [3] -17.1% | [4] -9.5% | [5] -26% | [6] 2.5%

Cc1ccccc1N1CC2CC3C=CC2(C1)O3 (stereo not drawn)
inactive: [1] 8.5% | [2] 15.9% | [3] 16.8% | [4] -10.1% | [5] 1.35% | [6] 1.7%

O=C(OCC1CCCO1)c1ccccc1Cl (stereo not drawn)
inactive: [1] 11.8% | [2] -10.2% | [3] -0.95% | [4] -6.6% | [5] 7.2% | [6] 0%

c1ccc(N=c2snc3scc(-c4ccccc4)n23)cc1
inactive: [1] 28.4% | [2] 6.95% | [3] 13.8% | [4] 17.6% | [5] 33.5% | [6] 16.6%

CC(=O)C1=CCC2c3[nH]c4ccccc4c3CCN2C1 (stereo not drawn)
inactive: [1] 17.6% | [2] 4.1% | [3] 20.3% | [4] 25.7% | [5] 1.5% | [6] 18.9%

C[n+]1ccccc1C(=O)O
inactive: [1] 29.3% | [2] 28.9% | [3] 50.4% | [4] 26.6% | [5] 31.3% | [6] 40.4%

CCn1c2c(c3ccccc31)[C@@H](c1ccc(Cl)cc1)CC1C(=O)N(c3ccccc3)C(=O)C21 (stereo partly drawn)
inactive: [1] 17.8% | [2] 33.3% | [3] 14.8% | [4] -8.05% | [5] 38.4% | [6] 35.5%

O=S(=O)(O)SCC1=NCCCCN1
inactive: [1] -2.95% | [2] -5.7% | [3] -6.35% | [4] -9.4% | [5] -14.4% | [6] 0.05%

CCCC(=O)C(CC)C(=O)OCC (stereo not drawn)
inactive: [1] -8.7% | [2] -1.35% | [3] -3% | [4] -9.8% | [5] -0.25% | [6] 11.4%

C=C(C(=C)P(=S)(c1ccccc1)c1ccccc1)P(=S)(c1ccccc1)c1ccccc1
inactive: [1] -10% | [2] -10.7% | [3] -37.1% | [4] -7.15% | [5] -5.8% | [6] -16.3%

O[C@@H]1CC2(Cl)CC1(Cl)C(Cl)=C2Cl (stereo partly drawn)
inactive: [1] 19.4% | [2] 5.5% | [3] 11.7% | [4] -2.05% | [5] -4.1% | [6] 18.5%

CC(=O)/C(=C/c1ccc(F)cc1)C(=O)CCN(C)C
inactive: [1] 8.15% | [2] 16.6% | [3] 20.9% | [4] 9.55% | [5] -11.5% | [6] -22.2%

Nc1nc(SCC(=O)O)[nH]c(=O)c1N
inactive: [1] -16.2% | [2] 30.1% | [3] -1.7% | [4] 6.25% | [5] -0.25% | [6] 2.7%

Cc1cc2c(nn1)CCc1c-2no[n+]1[O-]
inactive: [1] 3.15% | [2] -32.1% | [3] -10.4% | [4] 22.5% | [5] 3.45% | [6] -2.8%

Nc1nc(N)c2nc(C(=O)O)c(C(=O)O)nc2n1
inactive: [1] -20.6% | [2] -8.2% | [3] -11.5% | [4] -15.8% | [5] -19% | [6] -4.2%

O=[N+]([O-])c1cc(Cl)cc2c1nc(NCCCO)c1ccccc12
inactive: [1] -0.8% | [2] 7.35% | [3] -0.3% | [4] -7.95% | [5] -7.65% | [6] 27.9%

COC(=O)N[C@H](C(=O)O)C(C)O[Si](C)(C)C(C)(C)C (stereo partly drawn)
inactive: [1] -16.2% | [2] -14% | [3] -52.6% | [4] 8.2% | [5] -33% | [6] -34.5%

COC(=O)CC1(O)C=CC(=O)c2ccccc21 (stereo not drawn)
inactive: [1] 2.35% | [2] -6.65% | [3] -3.8% | [4] -25.9% | [5] 44% | [6] -5.7%

COc1ccc(SC2=CC(=O)c3ccccc3C2=O)cc1
inactive: [1] 41% | [2] 11.2% | [3] 34.2% | [4] -16.4% | [5] -11.6% | [6] 30.6%

CC(=O)c1cc(C)oc1C
inactive: [1] -5.1% | [2] -8.25% | [3] -12.8% | [4] -32.1% | [5] 2.8% | [6] 12.9%

Cn1c(=O)c2nc3c(=O)n(C)c(=O)n(CC(N)=O)c3nc2n(C)c1=O
inactive: [1] 28.2% | [2] -5.65% | [3] 14.9% | [4] 26.2% | [5] 12.1% | [6] 21.4%

Cc1nc(NCCNCCO)nc2c1C(=O)Nc1ccccc1N2
inactive: [1] -43.9% | [2] -50.8% | [3] -7.65% | [4] -5.3% | [5] -3.9% | [6] -38.8%

Nc1cc2[nH]c(=O)c3cc([N+](=O)[O-])ccc3c2cc1Cl
inactive: [1] 63.1% | [2] 1.3% | [3] 12.3% | [4] 4.8% | [5] -11.6% | [6] 32.2%

Cc1c2oc3c(C)ccc(C(=O)NCCN4CCN(c5ccccc5)CC4)c3nc-2c(C(=O)NCCN2CCN(c3ccccc3)CC2)c(N)c1=O
inactive: [1] -4.7% | [2] 2.2% | [3] -8.5% | [4] -11.3% | [5] -3.9% | [6] -32.6%

O=C1Cc2c(-c3cccs3)cc(-c3ccccc3)nc2-c2ccccc2N1
inactive: [1] 0% | [2] -3.9% | [3] 3.4% | [4] 18.2% | [5] -4.75% | [6] 7.85%

O=S(=O)(CS(=O)(=O)c1ccccc1Br)c1ccccc1Br
inactive: [1] -7.65% | [2] 30.3% | [3] -16% | [4] 13% | [5] 1.95% | [6] 6.95%

COc1cc(C2OC[C@@H]3C(=O)OC[C@H]23)cc(O)c1OC (stereo partly drawn)
inactive: [1] 3.35% | [2] -1.6% | [3] -33.1% | [4] -13.3% | [5] -38.8% | [6] -23.7%

CN(C)Cc1cc(Cl)c(O)c(CN(C)C)c1
inactive: [1] -17.6% | [2] -43.5% | [3] -38.4% | [4] 23.7% | [5] -30.6% | [6] 15.1%

Cc1ccsc1C(=O)c1ccccc1
inactive: [1] -11.6% | [2] -7% | [3] -5.65% | [4] -24.6% | [5] -1.5% | [6] 5.45%

COC(=O)C1(CC(=O)c2ccccc2)NC(=S)NC(=O)C1C#N (stereo not drawn)
inactive: [1] 1.85% | [2] -13.9% | [3] -24.4% | [4] -15.8% | [5] -33.5% | [6] -3.35%

O=C1NC(=O)C(F)(F)C1(F)F
inactive: [1] 4.9% | [2] 7.3% | [3] -6.45% | [4] -1.1% | [5] 0.25% | [6] 4.35%

CN(C)c1ccc(/C=N/NC(=O)c2ccccc2NC(=O)C2CC2)cc1
inactive: [1] -11.4% | [2] 1.4% | [3] 27% | [4] -18.8% | [5] 24.8% | [6] 26.6%

O=C(Nc1ccccc1C(=O)O)C(=O)C(C(=O)c1ccccc1-c1ccccc1)C1OC(=O)c2ccccc21 (stereo not drawn)
inactive: [1] 26.1% | [2] 5.65% | [3] 4.2% | [4] -38.6% | [5] 6.25% | [6] 13.9%

Cc1cc(C)c2c(-c3ccccc3)cc(=O)[nH]c2c1
inactive: [1] -33% | [2] -16.1% | [3] -29.4% | [4] -3.55% | [5] -33.7% | [6] -51.1%

Nc1nc(N)c2cc(CNc3ccc(C(=O)NC(C(=O)O)C(=O)O)cc3)ccc2n1
inactive: [1] -39.1% | [2] 8.1% | [3] -3.15% | [4] -16.6% | [5] -14.2% | [6] -15.6%

CC(=O)NN(C)C(C)=O
inactive: [1] 6% | [2] 27.3% | [3] -4.2% | [4] 12.4% | [5] 15.9% | [6] 10.5%

CCC1=C(CC2NCCc3ccccc32)CC2c3cc(OC)c(OC)cc3CCN2C1 (stereo not drawn)
inactive: [1] -9.9% | [2] -12.1% | [3] -14.7% | [4] 3.9% | [5] -28% | [6] -11.1%

O=C(NC(=S)Nc1ccc([N+](=O)[O-])cc1Cl)c1ccccc1F
inactive: [1] 14.2% | [2] 6.1% | [3] 20.1% | [4] 21.9% | [5] 24.1% | [6] 20.1%
